Results: the supplement of paper PMC6992640

test system: WHIM30 (cells of a triple-negative basal-like breast cancer xenograft); test: cell viability of combination (% of vehicle); higher = less cytotoxic; conditions: 1 µM; 72 h; partner dose: 10 nM
Procedure: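 PDX cells were treated for 72 h with each drug at 1 µM plus carfilzomib (10 nM; 100 nM for WHIM2). Luciferase viability is expressed as percent of vehicle.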

Row | SMILES | cell viability of combination
1 | CCCCCCCCCCCC1=C(O)C(=O)C=C(O)C1=O [Embelin] + CC(C)C[C@H](NC(=O)[C@H](CCc1ccccc1)NC(=O)CN1CCOCC1)C(=O)N[C@@H](Cc1ccccc1)C(=O)N[C@@H](CC(C)C)C(=O)[C@@]1(C)CO1 [Carfilzomib] | 17.7
2 | C=C1C(=CC=C2CCCC3(C)C2CCC3C(C)CCCC(C)C)CC(O)CC1O (stereo not given) [Alfacalcidol] + CC(C)C[C@H](NC(=O)[C@H](CCc1ccccc1)NC(=O)CN1CCOCC1)C(=O)N[C@@H](Cc1ccccc1)C(=O)N[C@@H](CC(C)C)C(=O)[C@@]1(C)CO1 [Carfilzomib] | 16.6
3 | C#Cc1cccc(Nc2ncnc3cc(OCCOC)c(OCCOC)cc23)c1 [Erlotinib] + CC(C)C[C@H](NC(=O)[C@H](CCc1ccccc1)NC(=O)CN1CCOCC1)C(=O)N[C@@H](Cc1ccccc1)C(=O)N[C@@H](CC(C)C)C(=O)[C@@]1(C)CO1 [Carfilzomib] | 27.4
4 | Cl.Cl.Fc1ccc(C(c2ccc(F)cc2)N2CCN(CC=Cc3ccccc3)CC2)cc1 [Flunarizine 2HCl] + CC(C)C[C@H](NC(=O)[C@H](CCc1ccccc1)NC(=O)CN1CCOCC1)C(=O)N[C@@H](Cc1ccccc1)C(=O)N[C@@H](CC(C)C)C(=O)[C@@]1(C)CO1 [Carfilzomib] | 15
5 | Clc1ccc(COC(Cn2ccnc2)c2ccc(Cl)cc2Cl)cc1.O=[N+]([O-])O (stereo not given) [Econazole nitrate] + CC(C)C[C@H](NC(=O)[C@H](CCc1ccccc1)NC(=O)CN1CCOCC1)C(=O)N[C@@H](Cc1ccccc1)C(=O)N[C@@H](CC(C)C)C(=O)[C@@]1(C)CO1 [Carfilzomib] | 17.7
6 | CC[C@@]1(O)C(=O)OCc2c1cc1n(c2=O)Cc2cc3c(CN(C)C)c(O)ccc3nc2-1 [Topotecan] + CC(C)C[C@H](NC(=O)[C@H](CCc1ccccc1)NC(=O)CN1CCOCC1)C(=O)N[C@@H](Cc1ccccc1)C(=O)N[C@@H](CC(C)C)C(=O)[C@@]1(C)CO1 [Carfilzomib] | 7.16
7 | CCCSc1nc(NC2CC2c2ccc(F)c(F)c2)c2nnn(C3CC(OCCO)C(O)C3O)c2n1 (stereo not given) [Ticagrelor] + CC(C)C[C@H](NC(=O)[C@H](CCc1ccccc1)NC(=O)CN1CCOCC1)C(=O)N[C@@H](Cc1ccccc1)C(=O)N[C@@H](CC(C)C)C(=O)[C@@]1(C)CO1 [Carfilzomib] | 14.4
8 | Cc1ccc(C(=O)N(CCCN)C(c2nc3cc(Cl)ccc3c(=O)n2Cc2ccccc2)C(C)C)cc1 (stereo not given) + CC(C)C[C@H](NC(=O)[C@H](CCc1ccccc1)NC(=O)CN1CCOCC1)C(=O)N[C@@H](Cc1ccccc1)C(=O)N[C@@H](CC(C)C)C(=O)[C@@]1(C)CO1 [Carfilzomib] | 19.6
9 | CNCCCC12CCC(c3ccccc31)c1ccccc12.Cl [Maprotiline HCl] + CC(C)C[C@H](NC(=O)[C@H](CCc1ccccc1)NC(=O)CN1CCOCC1)C(=O)N[C@@H](Cc1ccccc1)C(=O)N[C@@H](CC(C)C)C(=O)[C@@]1(C)CO1 [Carfilzomib] | 16
10 | Clc1ccc(C(Cn2ccnc2)OCc2ccsc2Cl)c(Cl)c1 (stereo not given) [Tioconazole] + CC(C)C[C@H](NC(=O)[C@H](CCc1ccccc1)NC(=O)CN1CCOCC1)C(=O)N[C@@H](Cc1ccccc1)C(=O)N[C@@H](CC(C)C)C(=O)[C@@]1(C)CO1 [Carfilzomib] | 16.9
11 | O=C(C=Cn1cnc(-c2cc(C(F)(F)F)cc(C(F)(F)F)c2)n1)NNc1cnccn1 + CC(C)C[C@H](NC(=O)[C@H](CCc1ccccc1)NC(=O)CN1CCOCC1)C(=O)N[C@@H](Cc1ccccc1)C(=O)N[C@@H](CC(C)C)C(=O)[C@@]1(C)CO1 [Carfilzomib] | 5.58
12 | CCCCCCCCCCCCCCCCOP(=O)([O-])OCC[N+](C)(C)C [Miltefosine] + CC(C)C[C@H](NC(=O)[C@H](CCc1ccccc1)NC(=O)CN1CCOCC1)C(=O)N[C@@H](Cc1ccccc1)C(=O)N[C@@H](CC(C)C)C(=O)[C@@]1(C)CO1 [Carfilzomib] | 22.7
13 | CCc1oc2ccccc2c1C(=O)c1cc(Br)c(O)c(Br)c1 [Benzbromarone] + CC(C)C[C@H](NC(=O)[C@H](CCc1ccccc1)NC(=O)CN1CCOCC1)C(=O)N[C@@H](Cc1ccccc1)C(=O)N[C@@H](CC(C)C)C(=O)[C@@]1(C)CO1 [Carfilzomib] | 20.1
14 | CCCCCCCCOc1ccccc1C(=O)Nc1ccc(C(=O)OCC[N+](C)(CC)CC)cc1.[Br-] [Otilonium Bromide] + CC(C)C[C@H](NC(=O)[C@H](CCc1ccccc1)NC(=O)CN1CCOCC1)C(=O)N[C@@H](Cc1ccccc1)C(=O)N[C@@H](CC(C)C)C(=O)[C@@]1(C)CO1 [Carfilzomib] | 17.7
15 | CN1CCN(c2ccc(C(=O)/N=c3\[nH][nH]c4ccc(Cc5cc(F)cc(F)c5)cc34)c(NC3CCOCC3)c2)CC1 [Entrectinib] + CC(C)C[C@H](NC(=O)[C@H](CCc1ccccc1)NC(=O)CN1CCOCC1)C(=O)N[C@@H](Cc1ccccc1)C(=O)N[C@@H](CC(C)C)C(=O)[C@@]1(C)CO1 [Carfilzomib] | 10.1
16 | Cl.Nc1ccn(C2OC(CO)C(O)C2O)c(=O)n1 (stereo not given) [Cytarabine hydrochloride] + CC(C)C[C@H](NC(=O)[C@H](CCc1ccccc1)NC(=O)CN1CCOCC1)C(=O)N[C@@H](Cc1ccccc1)C(=O)N[C@@H](CC(C)C)C(=O)[C@@]1(C)CO1 [Carfilzomib] | 18.8
17 | CCCCCCCCc1ccc(CCC(N)(CO)CO)cc1.Cl [Fingolimod (FTY720)] + CC(C)C[C@H](NC(=O)[C@H](CCc1ccccc1)NC(=O)CN1CCOCC1)C(=O)N[C@@H](Cc1ccccc1)C(=O)N[C@@H](CC(C)C)C(=O)[C@@]1(C)CO1 [Carfilzomib] | 16.7
18 | CS(=O)(=O)O.Cc1c(O)cccc1C(=O)NC(CSc1ccccc1)C(O)CN1CC2CCCCC2CC1C(=O)NC(C)(C)C (stereo not given) [Nelfinavir Mesylate] + CC(C)C[C@H](NC(=O)[C@H](CCc1ccccc1)NC(=O)CN1CCOCC1)C(=O)N[C@@H](Cc1ccccc1)C(=O)N[C@@H](CC(C)C)C(=O)[C@@]1(C)CO1 [Carfilzomib] | 26.7
19 | CN1CCCC1CCOC(C)(c1ccccc1)c1ccc(Cl)cc1.O=C(O)C=CC(=O)O (stereo not given) [Clemastine Fumarate] + CC(C)C[C@H](NC(=O)[C@H](CCc1ccccc1)NC(=O)CN1CCOCC1)C(=O)N[C@@H](Cc1ccccc1)C(=O)N[C@@H](CC(C)C)C(=O)[C@@]1(C)CO1 [Carfilzomib] | 15.5
20 | CCN(CC)CCCC(C)Nc1ccnc2cc(Cl)ccc12.O=P(O)(O)O.O=P(O)(O)O (stereo not given) [Chloroquine diphosphate] + CC(C)C[C@H](NC(=O)[C@H](CCc1ccccc1)NC(=O)CN1CCOCC1)C(=O)N[C@@H](Cc1ccccc1)C(=O)N[C@@H](CC(C)C)C(=O)[C@@]1(C)CO1 [Carfilzomib] | 13.5

Row | SMILES | cell viability of combination
21 | CN1CCN(CCOc2cc(OC3CCOCC3)c3c(Nc4c(Cl)ccc5c4OCO5)ncnc3c2)CC1 [Saracatinib (AZD0530)] + CC(C)C[C@H](NC(=O)[C@H](CCc1ccccc1)NC(=O)CN1CCOCC1)C(=O)N[C@@H](Cc1ccccc1)C(=O)N[C@@H](CC(C)C)C(=O)[C@@]1(C)CO1 [Carfilzomib] | 21.1
22 | O=C(O)CO.[NH2-].[NH2-].[Pt+2] [Nedaplatin] + CC(C)C[C@H](NC(=O)[C@H](CCc1ccccc1)NC(=O)CN1CCOCC1)C(=O)N[C@@H](Cc1ccccc1)C(=O)N[C@@H](CC(C)C)C(=O)[C@@]1(C)CO1 [Carfilzomib] | 16.4
23 | CC(C)C1=CC(=C2NNC(=O)N2c2ccc3c(ccn3C)c2)C(=O)C=C1O [Ganetespib (STA-9090)] + CC(C)C[C@H](NC(=O)[C@H](CCc1ccccc1)NC(=O)CN1CCOCC1)C(=O)N[C@@H](Cc1ccccc1)C(=O)N[C@@H](CC(C)C)C(=O)[C@@]1(C)CO1 [Carfilzomib] | 23.7
24 | CCc1cnn2c(NCc3ccc[n+]([O-])c3)cc(N3CCCCC3CCO)nc12 (stereo not given) + CC(C)C[C@H](NC(=O)[C@H](CCc1ccccc1)NC(=O)CN1CCOCC1)C(=O)N[C@@H](Cc1ccccc1)C(=O)N[C@@H](CC(C)C)C(=O)[C@@]1(C)CO1 [Carfilzomib] | 7.14
25 | Cc1cccc(CN2CCN(C(c3ccccc3)c3ccc(Cl)cc3)CC2)c1.Cl.Cl (stereo not given) [Meclizine 2HCl] + CC(C)C[C@H](NC(=O)[C@H](CCc1ccccc1)NC(=O)CN1CCOCC1)C(=O)N[C@@H](Cc1ccccc1)C(=O)N[C@@H](CC(C)C)C(=O)[C@@]1(C)CO1 [Carfilzomib] | 11.7
26 | CC(C)(C)c1ccc(C(O)CCCN2CCC(C(O)(c3ccccc3)c3ccccc3)CC2)cc1 (stereo not given) [Terfenadine] + CC(C)C[C@H](NC(=O)[C@H](CCc1ccccc1)NC(=O)CN1CCOCC1)C(=O)N[C@@H](Cc1ccccc1)C(=O)N[C@@H](CC(C)C)C(=O)[C@@]1(C)CO1 [Carfilzomib] | 15.5
27 | Nc1ccn(C2OC(CO)C(O)C2O)c(=O)n1 (stereo not given) [Cytarabine] + CC(C)C[C@H](NC(=O)[C@H](CCc1ccccc1)NC(=O)CN1CCOCC1)C(=O)N[C@@H](Cc1ccccc1)C(=O)N[C@@H](CC(C)C)C(=O)[C@@]1(C)CO1 [Carfilzomib] | 19.3
28 | Nc1ncn(C2OC(CO)C(O)C2O)c(=O)n1 (stereo not given) [5-Azacytidine] + CC(C)C[C@H](NC(=O)[C@H](CCc1ccccc1)NC(=O)CN1CCOCC1)C(=O)N[C@@H](Cc1ccccc1)C(=O)N[C@@H](CC(C)C)C(=O)[C@@]1(C)CO1 [Carfilzomib] | 20.7
29 | [O-]n1ccccc1=S.[O-]n1ccccc1=S.[Zn+2] [Zinc Pyrithione] + CC(C)C[C@H](NC(=O)[C@H](CCc1ccccc1)NC(=O)CN1CCOCC1)C(=O)N[C@@H](Cc1ccccc1)C(=O)N[C@@H](CC(C)C)C(=O)[C@@]1(C)CO1 [Carfilzomib] | 13.4
30 | COc1cc2ncnc(Nc3ccc(F)c(Cl)c3)c2cc1NC(=O)C=CCN1CCCCC1 + CC(C)C[C@H](NC(=O)[C@H](CCc1ccccc1)NC(=O)CN1CCOCC1)C(=O)N[C@@H](Cc1ccccc1)C(=O)N[C@@H](CC(C)C)C(=O)[C@@]1(C)CO1 [Carfilzomib] | 14.6
31 | CSc1ccc2c(c1)N(CCC1CCCCN1C)c1ccccc1S2.Cl (stereo not given) [Thioridazine HCl] + CC(C)C[C@H](NC(=O)[C@H](CCc1ccccc1)NC(=O)CN1CCOCC1)C(=O)N[C@@H](Cc1ccccc1)C(=O)N[C@@H](CC(C)C)C(=O)[C@@]1(C)CO1 [Carfilzomib] | 17.7
32 | CNC1CCC(c2ccc(Cl)c(Cl)c2)c2ccccc21.Cl (stereo not given) [Sertraline HCl] + CC(C)C[C@H](NC(=O)[C@H](CCc1ccccc1)NC(=O)CN1CCOCC1)C(=O)N[C@@H](Cc1ccccc1)C(=O)N[C@@H](CC(C)C)C(=O)[C@@]1(C)CO1 [Carfilzomib] | 11
33 | Nc1ccc2cc3ccc([NH3+])cc3nc2c1.Nc1ccc2cc3ccc([NH3+])cc3nc2c1.O=S(=O)([O-])[O-] [Proflavine Hemisulfate] + CC(C)C[C@H](NC(=O)[C@H](CCc1ccccc1)NC(=O)CN1CCOCC1)C(=O)N[C@@H](Cc1ccccc1)C(=O)N[C@@H](CC(C)C)C(=O)[C@@]1(C)CO1 [Carfilzomib] | 11.2
34 | CC(O)C(=O)O.CC(O)C(=O)O.CN1CCN(c2ccc3c(c2)NC(=C2C(=O)N=c4cccc(F)c4=C2N)N3)CC1 [Dovitinib Dilactic acid] + CC(C)C[C@H](NC(=O)[C@H](CCc1ccccc1)NC(=O)CN1CCOCC1)C(=O)N[C@@H](Cc1ccccc1)C(=O)N[C@@H](CC(C)C)C(=O)[C@@]1(C)CO1 [Carfilzomib] | 32.1
35 | CCCCc1oc2ccc(NS(C)(=O)=O)cc2c1C(=O)c1ccc(OCCCN(CCCC)CCCC)cc1.Cl [Dronedarone HCl] + CC(C)C[C@H](NC(=O)[C@H](CCc1ccccc1)NC(=O)CN1CCOCC1)C(=O)N[C@@H](Cc1ccccc1)C(=O)N[C@@H](CC(C)C)C(=O)[C@@]1(C)CO1 [Carfilzomib] | 12.7
36 | CC(C)CC(NC(=O)C(CCc1ccccc1)NC(=O)CN1CCOCC1)C(=O)NC(Cc1ccccc1)C(=O)NC(CC(C)C)C(=O)C1(C)CO1 (stereo not given) [Carfilzomib (PR-171)] + CC(C)C[C@H](NC(=O)[C@H](CCc1ccccc1)NC(=O)CN1CCOCC1)C(=O)N[C@@H](Cc1ccccc1)C(=O)N[C@@H](CC(C)C)C(=O)[C@@]1(C)CO1 [Carfilzomib] | 9.47
37 | Cl.Fc1ccc(C2CCNCC2COc2ccc3c(c2)OCO3)cc1 (stereo not given) [Paroxetine HCl] + CC(C)C[C@H](NC(=O)[C@H](CCc1ccccc1)NC(=O)CN1CCOCC1)C(=O)N[C@@H](Cc1ccccc1)C(=O)N[C@@H](CC(C)C)C(=O)[C@@]1(C)CO1 [Carfilzomib] | 12.9
38 | Cc1ccc(-n2[nH]c(C)c(NN=C3C=CC=C(c4cccc(C(=O)O)c4)C3=O)c2=O)cc1C [Eltrombopag] + CC(C)C[C@H](NC(=O)[C@H](CCc1ccccc1)NC(=O)CN1CCOCC1)C(=O)N[C@@H](Cc1ccccc1)C(=O)N[C@@H](CC(C)C)C(=O)[C@@]1(C)CO1 [Carfilzomib] | 19.8
39 | Clc1ccc(C(Cn2ccnc2)OCc2c(Cl)cccc2Cl)c(Cl)c1.O=[N+]([O-])O (stereo not given) [Isoconazole nitrate] + CC(C)C[C@H](NC(=O)[C@H](CCc1ccccc1)NC(=O)CN1CCOCC1)C(=O)N[C@@H](Cc1ccccc1)C(=O)N[C@@H](CC(C)C)C(=O)[C@@]1(C)CO1 [Carfilzomib] | 16.4
40 | COC(=O)C1=C(C)NC(C)=C(C(=O)OC2CCCN(Cc3ccccc3)C2)C1c1cccc([N+](=O)[O-])c1.Cl (stereo not given) [Benidipine HCl] + CC(C)C[C@H](NC(=O)[C@H](CCc1ccccc1)NC(=O)CN1CCOCC1)C(=O)N[C@@H](Cc1ccccc1)C(=O)N[C@@H](CC(C)C)C(=O)[C@@]1(C)CO1 [Carfilzomib] | 13.6
